Measurements published in PubChem BioAssay AID977607 (Broad Institute, 2014).
The campaign covered roughly 1,500 compounds. About 460 (31%) were called active. Roughly 1% stayed inconclusive and do not appear here.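 How the source made its calls: active means curve reaches 40% activation over neutral controls at an AC40 no higher than the top valid tested concentration; inconclusive means no clear call, values can overlap the other calls; inactive means signal moving opposite to the expected increase, and the rest.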 These entries were drawn from the full list. Measured potencies and affinities stand elsewhere.

Experiment: GLuc-reported insulin release enhancers, glucose-stimulated beta cells – cell-based, INS-1E, Gaussia luciferase, luminescence, cherry-pick, set 2, dose response (AID 977607);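 further: 0% = median of the plate neutral control wells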
Details: INS-1E GLuc insulin secretion reporter, 2-3 h, active compounds read high; at 35 µM, 100% = signal doubled over neutral wells unless noted

Max activation, inactive:
CCOc1nc(NC(=O)NS(=O)(=O)Oc2ccccc2Cl)nc(-c2ccccc2)n1 -20.8% [at 0.0016 µM, 100% = signal doubled over neutral wells]
Cc1ccc(-c2ccc([C@@H]3[C@@H]4CN(Cc5ccccc5F)C[C@H]3N4)cc2)cc1 26.7% [at 0.42 µM, 100% = signal doubled over neutral wells]
CC1Oc2ccccc2N(Cc2cccc(F)c2)C1=O (stereo unspecified) -13.7% [at 0.005 µM, 100% = signal doubled over neutral wells]
O=C(NC1CCCC1)C(C1CC1)n1c(-c2ccccn2)nc2ccccc21 (stereo unspecified) -23.1% [at 0.135 µM, 100% = signal doubled over neutral wells]
CC(C)C(C(=O)NCc1ccco1)N(CC1CCCO1)C(=O)CNS(=O)(=O)c1ccc(F)cc1 (stereo unspecified) -14.9% [at 11 µM, 100% = signal doubled over neutral wells]
CCSc1ncnc2sc3c(c12)CCC3 31.4%
COc1ccccc1-c1cnc2c(Nc3cccc(OC(F)(F)C(F)F)c3)nccn12 -17.8% [at 11 µM, 100% = signal doubled over neutral wells]
Cc1cccc(CN2C(=O)CSc3ccc(C(=O)NC4CC4)cc32)c1 41% [at 0.135 µM, 100% = signal doubled over neutral wells]
Cc1cc(NCc2ccccn2)nc2ccccc12 -14.9% [at 0.005 µM, 100% = signal doubled over neutral wells]
CCOc1ccc(CCNC(=O)c2cc(C)on2)cc1OCC -13.4% [at 0.135 µM, 100% = signal doubled over neutral wells]
O=C(CN1C(=O)NC(Cc2c[nH]c3ccccc23)C1=O)NCCc1ccccc1 (stereo unspecified) 21% [at 11 µM, 100% = signal doubled over neutral wells]
COc1ccc(CCn2nnc(-c3ccc(NC(C)=O)c(Cl)c3)n2)cc1 -24.6% [at 11 µM, 100% = signal doubled over neutral wells]
COc1ccc(C2CC(=O)C(c3ccc(C)cc3)=CN2Cc2ccccc2)cc1 (stereo unspecified) -26.2%
O=c1c2sccc2n(Cc2cccc(F)c2)c(=O)n1-c1ccc(F)cc1 -14.5% [at 0.005 µM, 100% = signal doubled over neutral wells]
COc1cccc(-c2ccc3c(c2)N(Cc2cccc(F)c2)C(=O)C(C)S3)c1 (stereo unspecified) -26.7% [at 11 µM, 100% = signal doubled over neutral wells]
COc1ccc2nc(CCN(C)C(=O)C3CCC(=O)N(Cc4cccc(F)c4)C3)[nH]c2c1 (stereo unspecified) -20.4%
CN(C(=O)c1ccc(C#N)cc1)c1nnc(-c2cnccn2)s1 -16.1% [at 0.42 µM, 100% = signal doubled over neutral wells]
Cc1cc(C)n(CC(=O)n2c3ccccc3c3ccccc32)n1 20.6%
CN[C@H]1C[C@@H](c2ccccc2)N(C(C)=O)C[C@H]1CO -14% [at 0.135 µM, 100% = signal doubled over neutral wells]
COC(=O)c1ccc(C)c(-n2c(=O)n(Cc3ccccc3)c(=O)c3[nH]cnc32)c1 -20.8% [at 0.005 µM, 100% = signal doubled over neutral wells]
CC1CN(Cc2ccccc2)C(=S)NC1=O (stereo unspecified) -25.1% [at 3.8 µM, 100% = signal doubled over neutral wells]
Cc1c(C=O)c2ccccn2c1C(=O)c1ccc(F)cc1 -14.1% [at 0.0016 µM, 100% = signal doubled over neutral wells]
Cc1ccc(C(=O)c2sc3nc4c(cc3c2N)CCC4)cc1 -20.2% [at 3.8 µM, 100% = signal doubled over neutral wells]
O=C(N/N=C/c1ccncc1)c1cc(-c2ccc(Br)s2)[nH]n1 46.1%
Fc1cccc(-c2nnn3c2nc(Cl)c2ccccc23)c1 -32% [at 11 µM, 100% = signal doubled over neutral wells]
CCc1cc2c(COC(=O)c3cccc(NS(C)(=O)=O)c3)cc(=O)oc2cc1O -16.1%
O=C1CCc2cc(S(=O)(=O)N3CCN(c4ccc(F)cc4)CC3)cc3c2N1CC3 -14.5% [at 0.0016 µM, 100% = signal doubled over neutral wells]
CC(C)(C(=O)N1CCC1(C)C(=O)NS(=O)(=O)c1cccc(Cl)c1)c1ccccc1 (stereo unspecified) -17.3% [at 0.135 µM, 100% = signal doubled over neutral wells]
CCOc1ccccc1CNS(=O)(=O)c1cnc[nH]1 -8.34% [at 0.005 µM, 100% = signal doubled over neutral wells]
CN1CCN(CC(O)COC(c2ccc(Cl)cc2)c2ccc(Cl)cc2)CC1 (stereo unspecified) -16.1% [at 11 µM, 100% = signal doubled over neutral wells]
COc1ccccc1CSc1nc2c(c(=O)n(C)c(=O)n2C)n1C -16.4%
CC(=O)C(C)n1c(CN(C)Cc2ccccc2)nc2c1c(=O)n(C)c(=O)n2C (stereo unspecified) 13.8% [at 11 µM, 100% = signal doubled over neutral wells]
CCOC(=O)c1nn(-c2ccccc2)c2nc(Nc3ccccc3)cc(=O)n12 -18.7% [at 0.0016 µM, 100% = signal doubled over neutral wells]
O=S(=O)(c1ccc(=S)[nH]c1)N1CCCCCC1 19.7%
Cc1ccc(C(=O)c2sc(Nc3ccccc3)c(C#N)c2N)cc1 -18.3% [at 0.005 µM, 100% = signal doubled over neutral wells]
Cc1ccc(C)c(OCC(=O)Nc2cc(NC(=O)COc3cc(C)ccc3C)cc(C(=O)O)c2)c1 -27.7%
Cc1ccc(C)c(OCC(=O)NCC(C)(C)N2CCOCC2)c1 -15.8% [at 0.015 µM, 100% = signal doubled over neutral wells]
CC(C)Cn1c(Cc2ccccc2)n[nH]c1=S -12.9% [at 3.8 µM, 100% = signal doubled over neutral wells]
Cc1ccc2nc(N/N=C/c3ccccc3C#N)nc(-c3ccccc3)c2c1 -36.1%
COCc1[nH]nc2c1C(c1ccc(C)cc1)NC2=O (stereo unspecified) 25.3%
CCOc1ccc(C(=O)OCC(=O)Nc2cc(C)on2)cc1OCC 24%
COc1ccc(S(=O)(=O)N2CCOCC2)cc1NC(=O)COc1ccccc1 -23.5%
CCOc1ccc(-c2noc(CCC(=O)NC)n2)cc1OCC -18.4% [at 0.005 µM, 100% = signal doubled over neutral wells]
COc1ccc(C(C)=O)cc1Cn1cnc2c(cnn2C)c1=O -12.8% [at 0.015 µM, 100% = signal doubled over neutral wells]
Cc1sc2ncn(CC(=O)NCc3ccccc3)c(=O)c2c1C -22.8% [at 0.015 µM, 100% = signal doubled over neutral wells]
CCC(=O)Nc1cc2nn(-c3ccc(OC)cc3)nc2cc1C -15.9% [at 3.8 µM, 100% = signal doubled over neutral wells]
O=C(Cn1cnc2sc(-c3ccccc3)cc2c1=O)NCCc1ccccc1 -13.9% [at 11 µM, 100% = signal doubled over neutral wells]
Cc1cc(-c2ccc(S(=O)(=O)N3CCN(C)CC3)s2)on1 -22.5%
OC(c1ccc(Cl)cc1)C(CN1CCOCC1)c1ccccc1 (stereo unspecified) -24.5%
COC(=O)c1ccc(CNC(=O)CCc2c[nH]c3ccccc23)cc1 -13.7% [at 0.015 µM, 100% = signal doubled over neutral wells]
C/C(=N/Oc1nc(C)cc(C)n1)c1ccc(F)cc1 -10.7% [at 3.8 µM, 100% = signal doubled over neutral wells]
COc1ccc(-n2c(O)cnc2Nc2nc(C)cc(C)n2)cc1OC -16.8% [at 0.135 µM, 100% = signal doubled over neutral wells]
CNc1cc(-c2ccc(OC)c(OC)c2)ncn1 -15.3% [at 0.046 µM, 100% = signal doubled over neutral wells]
CNc1ccc(-c2ccccc2OC)cn1 -9.32% [at 1.2 µM, 100% = signal doubled over neutral wells]
O=C(NC1CCCC1)c1ccc(Cl)c(S(=O)(=O)N2CCOCC2)c1 23.2% [at 0.42 µM, 100% = signal doubled over neutral wells]
Cc1ccccc1CSCc1ccc(C(=O)NCCCN2CCOCC2)o1 -12.1% [at 0.046 µM, 100% = signal doubled over neutral wells]
